# Laboratory results taken from PubChem BioAssay (NCATS).
# Records with an inconclusive call do not appear. Activity calls are given as the source filed them. Calls come from the whole dose curve; as a rule, active = well fitted inhibition curve with a large enough effect; inconclusive = small, poorly fitted or top-dose-only effect; inactive = flat fitted curve, though single readings scatter.
# Target: Calcium and integrin-binding protein 1 (Homo sapiens) (UniProt Q99828)
# Assay: Primary qHTS for Identification of Calcium Integrin Binding Protein 1 (CIB1) Competitor (AID 1508620);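 note: GST tagged CIB1 binding a fluorescein labelled alphaIIb integrin peptide tracer; top concentration of the series differs between compounds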
# Details: CIB1-GST / FITC-alphaIIb peptide fluorescence polarization; series mostly up to 114 µM; activity change, negative = inhibition: at the top concentration
# Summary of the method: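 CIB1-GST (1 uM final) and compound incubated 15 min at room temperature before adding FITC-alphaIIb peptide tracer (100 nM final). Competition for binding read by fluorescence polarization (ex 480, em 540) after another 15 min at room temperature.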
# % is set by controls: 0 for no effect and ±100 for the full control effect.
# Chain of Calcium and integrin-binding protein 1 (Homo sapiens) (Q99828 whole entry, looked up): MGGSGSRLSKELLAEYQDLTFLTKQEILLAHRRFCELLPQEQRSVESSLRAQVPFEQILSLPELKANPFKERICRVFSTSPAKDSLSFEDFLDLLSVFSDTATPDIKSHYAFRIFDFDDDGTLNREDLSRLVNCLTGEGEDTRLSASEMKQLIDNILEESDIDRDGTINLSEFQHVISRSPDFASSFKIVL
row,SMILES,"activity change, negative = inhibition"
1,Cc1ccc(OCCn2c(CCNC(=O)c3cccnc3)nc3ccccc32)cc1,6.98% (inactive)
2,N#Cc1c(-c2cc(C(F)(F)F)cc(C(F)(F)F)c2)no[n+]1[O-],2.24% (inactive)
3,O=C(Nc1ccc2ccccc2c1)Nc1cccc(-c2ccncc2)n1,1.27% (inactive)
4,O=C(Cc1ccc(Cl)c(Cl)c1)Nc1ccc([S+](=O)([O-])Nc2ncn[nH]2)cc1,-10.3% (inactive)
5,Cc1ccc(S(=O)(=O)Nc2ccc(NS(=O)(=O)c3ccc(C)cc3)c3ncccc23)cc1,-1.3% (inactive)
6,COc1ccc(C2c3ccc4ccccc4c3Oc3ncn(CCN4CCOCC4)c(=N)c32)cc1OC (configuration not stated),3.12% (inactive)
7,O=C(Cn1cc(CNC(=O)c2ccccc2)nn1)Nc1cc(C(F)(F)F)ccc1Cl,0.989% (inactive)
8,O=C(Nc1ccc2ccccc2c1)Nc1nnc(-c2ccccc2Cl)s1,9.84% (inactive)
9,O=C(OCC#CCSc1nnc(-c2ccc3ccccc3c2)o1)c1cccs1,-1.07% (inactive)
10,Cc1cc(C)n2ncc(C(=O)Nc3cccc(C#N)c3)c2n1,-2.37% [at 30.2 µM] (inactive)
11,Cc1ccnc(NC(=S)NCCNc2cccc(C(F)(F)F)c2)c1,-4.66% (inactive)
12,N#Cc1ccc(-c2ccc(CNc3ccc(N4CCOCC4)cc3)cn2)cc1,-9.84% (inactive)
13,CCOc1ccc(CCNC(=O)c2cc3ccccc3n2Cc2ccc(Cl)c(F)c2)cc1OCC,-0.838% (inactive)
14,COc1ccccc1NS(=O)(=O)c1cc(NC(=O)c2ccccc2)ccc1N1CCCC1,-2.78% (inactive)
15,Clc1cccc(-c2nc(-c3ccc(-c4nn[nH]n4)cc3)no2)c1,-16.1% (inactive)
16,C=CCNc1oc(-c2cccnc2)nc1C#N,-0.52% (inactive)
17,O=C1Nc2ccc(Cl)cc2/C1=C\c1cc(Cl)c(O)c(Cl)c1,33.1% (inactive)
